Results published in PubChem BioAssay AID485298 (National Center for Advancing Translational Sciences (NCATS), 2010).
Where “and” joins values, the source holds several entries; their conditions need not be identical. Equal entries are not always repeated. Hit rate of the full screen: of about 320,000 compounds, about 740 (0.23%) were called active. Where a call stands in place of a potency, no number is given. About 2% were inconclusive and are not listed. Calls come from the whole dose curve; as a rule, active = well fitted activation curve with a large enough effect; inconclusive = small, poorly fitted or top-dose-only effect; inactive = no such curve, though single readings can be large or run the other way. The sample as a whole holds a higher share of actives than the screen did. Where a structure was tested more than once in an assay, its records may differ in their call.

Assay: qHTS Assay for Small Molecule Inhibitors of Mitochondrial Division or Activators of Mitochondrial Fusion; note: nearly all actives have a fitted effect of over 45% in size
Settings: S. cerevisiae fusion-defective mutant growth rescue, CellTiterGlo 48 h; series mostly up to 46.1 µM
From the text: NIH Chemical Genomics Center [NCGC] NIH Molecular Libraries Probe Production centers Network [MLPCN] MLPCN Grant: MH081279-01 Assay Submitter (PI): Jodi M. Nunnari NCGC Assay Overview: The budding yeast S. cerevisiae is a powerful system to study mitochondrial fusion. Unlike other organisms, yeast cells without functional mitochondrial DNA (mtDNA) can be propagated and studied as long as they maintain a mitochondrial compartment and are provided with a fermentable carbon source. When mitochondrial fusion is blocked in yeast, mitochondrial tubules rapidly fragment and division continues unopposed. Under conditions where fusion is compromised in mammalian cells, nearly identical changes in mitochondrial structure have been observed. Thus, these findings indicate that steady state mitochondrial structure in cells is a characteristic and specific indicator of fusion activity. Mounting evidence has pointed to a connection between mitochondrial dynamics and apoptosis in mammalian cells. These studies indicate that in mammalian cells mitochondrial dynamics are more integrated into cellular processes than in yeast cells and have evolved not only to distribute the organelle but also to aid in the regulation of cellular homeostasis. Mitochondrial fusion proteins attenuate apoptosis by inhibiting the release of cytochrome c from mitochondria, in part by controlling cristae structures. Thus, small molecules that inhibit mitochondrial […] may promote apoptosis and potentially act as novel chemotherapeutics and stimulation of apoptosis has become an attractive target of anti-cancer therapies. To identify inhibitors of mitochondrial division, we exploit the growth phenotypes of mitochondrial fusion-defective mutants. The temperature sensitive fusion alleles, such as fzo1-1 and mgm1-5, cause mitochondrial membranes to fragment in cells under non-permissive conditions and cells lose mtDNA, and are unable to grow in the presence of non-fermentable carbon source glycerol. Inhibiting mitochondrial division rescues growth. We have developed and optimized a luminescence cell viability assay in 1536 well format for the identification of inhibitors in the yeast mitochondrial fusion-defective assay.
The yeast glycerol stocks where kindly supplied by the laboratory of Dr. Jodi Nunnari, University of California, Davis. All yeast glycerol stock solutions were stored in single use aliquots at -80C. The CellTiterGlo luminescence reagent, containing luciferase and luciferin, were purchased from Promega, and the reagents were stored according to manufacturer's instructions. The Buffer components for the YPEG yeast growth medium were purchased from Sigma-Aldrich (St. Louis, MO). YPEG growth medium: 1% (w/v) yeast extract, 2% (w/v) Bacto-peptone, 3% Ethanol, 3% glycerol, 0.4mM Tryptophan, 0.36mM Adenine. qHTS Assay Protocol: 1.#Dispense 2.5 ul yeast growth medium per 1536 well plate. 2.#Transfer 23 nl per well of compound to plate. 3.#Dispense 2.5 ul yeast solution at appropriate seeding density per well. 4.#Incubate for 48 hours at 37C. 5.#Dispense 5 ul of CellTiterGlow solution per well. 6.#Incubate at ambient for 10 minutes. 7.#Read using bio-luminescence protocol on Viewlux.
Potency is the fitted concentration of half-maximal effect.

SMILES | Potency
Cc1ccc(O)c(CNc2nc3ccccc3[nH]2)c1 | inactive
c1n[nH]c(NCc2ccc3c(c2)OCO3)n1 | inactive
C[C@H](NC(=O)c1ccccc1)C(=O)OCC(=O)c1c[nH]c2ccccc12 | inactive
O=C(Cc1ccccc1)Nc1c(C(=O)N2CCCCCC2)cnn1-c1ccccc1 | inactive
Clc1ccc(C2[C@H]3CN(CC4CCCCC4)[C@H](c4ccccc4)C34CC2(c2cccnc2)C4)cn1 (some centres undefined) | inactive
CC(/C=C/C1(O)C(C)CC(=O)CC1(C)C)OC1OC(CO)C(O)C(O)C1O (centres undefined) | inactive
CN(c1ccccn1)c1ncnc2[nH]ncc12 | inactive
COc1cc2ccccc2cc1C(=O)Nc1ccccc1C | inactive
O=C(CN1C(=O)S/C(=C\c2ccccc2F)C1=O)NCCCn1ccnc1 | inactive
O=C(CCNC(=O)c1ccccc1)Nc1nc2ccccc2s1 | inactive
O=C(CO/N=C/c1ccc(OC(F)F)cc1)NCc1ccc(F)cc1 | 6.31 µM (active)
CCCN1C(=O)C(O)(CC(=O)c2ccc(CC)cc2)c2cc(Br)ccc21 (centres undefined) | inactive
O=S(=O)(c1cccc(C(F)(F)F)c1)N1CCN(c2cnccn2)CC1 | inactive
CC(=O)c1cccc(NC(=O)C2CCCN2S(=O)(=O)c2cccc3nsnc23)c1 (centres undefined) | inactive
COc1ccc(/C=C/c2c(-c3cccc(C)c3)oc3ccc(-c4ccc5c(c4)OCO5)cc23)cc1 | inactive
Cc1ccc2c(N)c(C(=O)c3ccccc3)sc2n1 | inactive
O=C1c2cccc3cccc(c23)C(=O)N1CCCCCc1n[nH]c(=S)o1 | inactive
CCOC(=O)C(=CNNc1ccsc1C(=O)OC)C(=O)OCC | inactive
COc1cccc(/C=C2\Sc3ccc(C(=O)NCC4CCCO4)cc3N(C)C2=O)c1 (centres undefined) | 17.8 µM (active)
CS(=O)(=O)N1CCN=C1SCc1ccc(F)cc1 | inactive
COC(=O)COc1ccc(C2NC(=O)NC(C)=C2C(=O)NCc2ccccc2)cc1OC (centres undefined) | inactive
CCCC(O)(CCC)C(=O)NN(C(=O)CCl)c1cccc(C)c1 | inactive
O=C(NCCc1ccc(Cl)cc1)c1cccc(N2CCCC2=O)c1 | inactive
CCC(C)(C)n1nnnc1C(c1ccc(OC)c(OC)c1)N1CCN(C(=O)c2ccco2)CC1 (centres undefined) | inactive
O=C(O)C(NS(=O)(=O)c1cccc2nsnc12)c1ccccc1 (centres undefined) | inactive
COc1cc2c(cc1OC)/C(=C/C(=O)c1ccc(NC(C)=O)cc1)NCC2 | inactive

SMILES | Potency
COc1ccc(OCCNS(=O)(=O)Cc2ccccc2)cc1 | inactive
COc1cc(OC)c(C(=O)Nc2ccccc2-c2ccccc2)cc1OC | 15.8 µM (active)
Cn1ncc2c(Nc3cccc4ccccc34)ncnc21 | inactive
CCOc1ccc(/C=N/OCC(=O)NCc2cccs2)cc1 | inactive
CCC(C)C(NC(=O)C1CCC(=O)N1C(=O)OCc1ccccc1)C(=O)NC(C(=O)N1CCCC1C(N)=O)C(C)CC (centres undefined) | inactive
O=C(Nc1ccccc1-c1ccccc1)c1ccccc1[N+](=O)[O-] | inactive
CN(C)c1nc(N)nc(CSc2nnnn2-c2cccc3ccccc23)n1 | inactive
O=C(CN1C(=O)/C(=C\c2ccccc2F)SC1=S)Nc1nc2ccccc2s1 | 12.6 µM (active)
CC(C)Nc1ncnc2c1nnn2Cc1ccccc1 | inactive
CC(=O)NC(c1cccs1)c1cc(Br)c2cccnc2c1O (centres undefined) | inactive
Cc1cccc(C(=O)Nc2ccc(-c3nc4ncccc4o3)cc2C)c1 | inactive
Cc1ccc(NC(=O)c2cc([N+](=O)[O-])ccc2Cl)c(O)c1 | inactive
CC(=O)Nc1ccc(C(=O)Nc2cccc(S(=O)(=O)NC3=NCCC3)c2)cc1 | inactive
CCN(C(=O)CN1CCN(Cc2ccccc2)CC1)c1c(N)n(Cc2ccccc2)c(=O)[nH]c1=O | inactive
CSCCC(NS(=O)(=O)c1ccc(C)cc1)C(=O)N1CCCC1 (centres undefined) | 35.5 µM (active)
O=C(/C=C/c1ccccc1)Oc1coc(CSc2ncccn2)cc1=O | inactive
CCOc1ccc(-n2nc3ccc(NC(=O)c4ccc(OC)c(Cl)c4)cc3n2)cc1 | inactive
Cc1nnnn1/C(=C\c1ccccc1)C(=O)OCC(=O)N1CC2(C)CC1CC(C)(C)C2 (centres undefined) | inactive
O=C(C(NS(=O)(=O)c1cccc2nsnc12)c1ccccc1)N1CCN(c2ccccc2)CC1 (centres undefined) | 17.8 µM (active)
O=C(CCCCCN1C(=O)c2cccc3cccc(c23)C1=O)NCc1ccco1 | inactive
COc1ccccc1CN1CCCC(N2CCN(c3ccc(F)cc3)CC2)C1 (centres undefined) | inactive
COc1ccc(Nc2nc(-c3cccnc3)nc3ccccc23)cn1 | inactive
Cn1c(=O)c2c(n3c4ccccc4nc13)NC(=O)CC2c1cccc(Cl)c1 (centres undefined) | inactive
CCOC(=O)/C=C/C(=O)OCC(=O)NC(c1ccccc1)c1ccccc1 | inactive
CCc1nc2sc(C(=O)O)c(N)c2c2c1CCCC2 | inactive
CCc1ccc[n+](-c2nc([O-])sc2C=O)c1 | inactive

SMILES | Potency
CCOC(=O)C1=C(N)N(c2ccc(C)cc2)C2=C(C(=O)CCC2)C1c1cccs1 (centres undefined) | 20 µM (active)
Nc1c(C(=O)OCC(=O)Nc2ccc(OC(F)F)cc2)[nH]c(=O)[nH]c1=O | inactive
CC1CCCCC1NC(=O)CO/N=C/c1ccc(OC(F)F)cc1 (centres undefined) | inactive
COc1ccc(OC)c(S(=O)(=O)n2c([N+](=O)[O-])cnc2C)c1 | inactive
CCOc1ccccc1NC(=O)CCn1cnnn1 | inactive
COc1cc(NC(=O)CSc2nc3nc(C)c(Cc4ccc(C)cc4)c(C)n3n2)cc(OC)c1OC | inactive
CCC(C)(C)n1nnnc1CN1CCN(c2nc3ccc(C)cc3cc2C#N)CC1 | inactive
O=C(C(NS(=O)(=O)c1cccc2nsnc12)c1ccccc1)N1CCN(c2ccccn2)CC1 (centres undefined) | inactive
CN(c1ccccc1)S(=O)(=O)c1cc(C(=O)Nc2nc3ccccc3[nH]2)ccc1Cl | 12.6 µM (active)
CCC1=Nc2cc(C(=O)NCCCOC(C)C)ccc2Sc2ccc(C)cc21 | inactive
Cc1ccc(C(=O)NC(=S)Nc2ccc3[nH]c(=O)[nH]c3c2)cc1C | inactive
CSCCC(NC(=O)c1ccco1)C(=O)Nc1cc(C)ccn1 (centres undefined) | inactive
Cc1ccc(S(=O)(=O)N2CCCC(C(=O)N3CCN(C)CC3)C2)cc1 (centres undefined) | inactive
CCOC(=O)c1ccc(-c2ccc(/C=C(\C#N)C(=O)Nc3ccc(C)cc3)o2)cc1 | inactive
O=C(CNC(=O)c1ccc(F)cc1)c1ccccc1 | inactive
C=CCNC(=O)CCCC(=O)NCC=C | inactive
COc1ccc(OC)c(C(=O)NC(CC(N)=O)c2ccc(N3CCC(N4CCCCC4)CC3)c([N+](=O)[O-])c2)c1 (centres undefined) | inactive
CCCC(C)C(=O)OCC(=O)Nc1c(Br)cc(C)cc1Br (centres undefined) | inactive
O=C(c1ccc(C(F)(F)F)cc1)C1CCCN(C(=O)c2csnn2)C1 (centres undefined) | inactive
Oc1cc2c(cc1O)CN(C(=S)NCCc1ccc(Cl)cc1)CCC2 | inactive and 18.4 µM (active)
CCCCCc1ccc(-c2ccc(C(=O)O)cc2)nc1 | 15.8 µM (active)
COc1ccc(CCNC(=S)N2CCN(S(=O)(=O)c3ccc(Cl)cc3)CC2)cc1 | inactive
CCOC(=O)N1CCN(C(=O)COC(=O)c2cccc(S(C)(=O)=O)c2)CC1 | inactive
CCC(C)(C)n1nnnc1C(c1cccs1)N1CCN(c2nc3ccccc3s2)CC1 (centres undefined) | 10 µM (active)
CSCCC(NC(=O)c1ccccc1)C(=O)N1CCCCCCC1 (centres undefined) | inactive
C[N+](C)(CCCCCC[N+](C)(C)CCCN1C(=O)c2cccc3cccc(c23)C1=O)CCCN1C(=O)c2cccc3cccc(c23)C1=O | inactive and 16.4 µM (active)

SMILES | Potency
CC(=O)Nc1cccc(Nc2nc(-c3cccs3)nc3ccccc23)c1 | inactive
O=C(COC(=O)c1ccccc1NC(=O)c1ccco1)Nc1ccc2c(c1)OC(F)(F)O2 | inactive
Cn1cc(CCC(=O)NCc2ccc3c(c2)OCO3)c2ccccc21 | inactive
NS(=O)(=O)c1cccc(NC(=O)CSc2nc3ccccc3n2-c2ccccc2)c1 | inactive
CC1(C)CC2CC(C)(CN2c2ncnc3ccc(Br)cc23)C1 (centres undefined) | 15.8 µM (active)
Fc1ccc(Cn2nnnc2C(c2cccs2)N2CCCCCC2)cc1 (centres undefined) | inactive
Cc1ccc(C2C=C(c3ccc(Cl)cc3)Nc3nc(NC(=O)CCC(=O)O)nn32)cc1 (centres undefined) | inactive
CC(=O)/C(C)=N/O | 20.6 µM (active)
O=C(O)CCN(Cc1ccccc1)S(=O)(=O)c1c(Cl)cccc1Cl | inactive
O=S(=O)(NC1CCN(S(=O)(=O)c2ccc3c(c2)OCCO3)CC1)c1c(F)cccc1F | inactive
CC1(C)Cc2ccccc2/C(=C/C(=O)c2ccccc2)N1 | inactive
CCCS(=O)(=O)N1CCCC(C(=O)N2CCN(c3ccccc3)CC2)C1 (centres undefined) | inactive
CC(C)C(=O)Nc1ccc2c3c(cccc13)CC2 | inactive
Nc1ccc(Nc2cc(O)c3ncccc3c2)cc1 | inactive
Oc1ccc(Cn2cc[nH]c2=S)cc1 | inactive
CN(C)CCN=c1cc(-c2ccccc2)oc2ccc(Cl)cc12 | inactive
Cc1cc(C(=O)Nc2nnc(C3CC3)s2)c(C)s1 | inactive
O=C(Nc1nnc(-c2ccccc2)o1)c1cc(-c2cccs2)nc2ccccc12 | 12.6 µM (active)
Cc1cc(-c2nnc(CCC(=O)NC(c3ccccc3)c3ccccc3)o2)no1 | inactive
Cc1ccc(O)c(CNc2nc3ccccc3n2C)c1 | inactive
Cc1ccc(SCCC(=O)OCC(=O)Nc2ncc(Cl)cc2Cl)cc1 | inactive
C=CCn1c(CCNC(=O)c2ccccc2F)nnc1SCC(=O)Nc1ccc(OC)cc1 | inactive
Cc1ccc2nnn(Cc3cccc(C(C)(C)C)c3O)c2c1 | 12.6 µM (active)
Cc1ccc(C(CNC(=O)Nc2cccc(C)c2)N2CCN(C)CC2)cc1 (centres undefined) | inactive
OCCn1c(-c2ccccc2)csc1=Nc1ccccc1 | 11.2 µM (active)
CSCC(NS(=O)(=O)c1ccc(C)cc1)C(=O)O (centres undefined) | inactive
